Screens from PubChem.
Pf growth 48h = Primary qHTS for delayed death inhibitors of the malarial parasite plastid, 48 hour incubation. P. falciparum luciferase growth in erythrocytes, 48 h. Potency, µM (highest dose often 28.7 µM), for the others: at the top dose activity change, negative = inhibition, usual class: inhibitors. 310,000 tested, 5.9% active. AID 504832, 2011; also: potency is read from the fitted curve at half-maximal effect; % is scaled to controls: 0 for no effect and ±100 for the full control effect
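A one-generation exposure of luciferase-tagged malaria parasites in RPMI 1640/Albumax erythrocyte culture, 37 C and 5% CO2. Inhibition is inferred from decreased luminescence after adding detection reagent.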
SARS PLpro yeast = qHTS of Yeast-based Assay for SARS-CoV PLP. S. cerevisiae expressing SARS-CoV PLpro, growth rescue. Potency, µM (titrated, usually from 32.9 µM), for the others: at the top dose activity, positive = growth rescue, hits mostly activators. 330,000 tested, 0.19% active; calls by dose curve; also: potency is read from the fitted curve at half-maximal effect; 0% is about no effect; nearly all actives have a fitted effect of over 55% in size
AMA1-RON2 inh = qHTS for Inhibitors of AMA1-RON; Towards Development of Antimalarial Drug Lead: Primary Screen | Plasmodium falciparum AMA1 (3D7) - RON2 peptide interaction | 360,000 tested, 0.2% active | AID 720542, 2013 | Potency, µM (doses to about 58.2 µM), without a hit: top-dose activity change, negative = inhibition, actives largely listed as inhibitors | AlphaScreen AMA1-biotinylated RON2 peptide binding;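 also: potency is read from the fitted curve at half-maximal effect; 0% = vehicle wells and -100% = peptide control; nearly all actives have a fitted effect of over 45% in size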
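AMA1 (3D7) with his tag at 25 nM final met compounds first, then biotinylated RON2 peptide at 25 nM; detection used donor plus acceptor beads, 10 µg/mL apiece, read by AlphaScreen after 30 min at room temperature.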
Cycloheximide cs = Cycloheximide Counterscreen for Small Molecule Inhibitors of Shiga Toxin. AID 2314, 2010. max response, %. cell reporter, cycloheximide protein synthesis inhibition counterscreen. 300,000 tested, 12% active; in the data active = max response mostly above about 13%, no sharp cut-off; inactive = mostly below about 14%; also: read at 38.3 µM for the half of the compounds with a filed dose; 0% is about no effect
Pf growth 96h = Primary qHTS for delayed death inhibitors of the malarial parasite plastid, 96 hour incubation | P. falciparum luciferase reporter growth, 96 h | Potency, µM (top dose mostly 28.7 µM), without a hit: top-dose activity change, negative = inhibition, most hits filed as inhibitors | 320,000 tested, 6.9% active | AID 504834, 2011; also: potency is read from the fitted curve at half-maximal effect; % is scaled to controls: 0 for no effect and ±100 for the full control effect
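Cell-based qHTS: luciferase-tagged P. falciparum in erythrocytes (2% hematocrit, 0.05% parasitemia final) incubated with compounds for 96 hours, 37 C, 5% CO2; luciferase detection reagent then added and luminescence measured.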
Shiga toxin inh = A qHTS for Small Molecule Inhibitors of Shiga Toxin | Vero cells, Shiga toxin protein synthesis inhibition reporter | inhibition, % at 38.7 µM | 290,000 tested, 9.2% active | AID 2315, 2010; in the data active = inhibition mostly above about 28%, no sharp cut-off; inactive = mostly below about 43%; also: 0% is about no effect
Starred values were filed as active, the others as inactive; u = inconclusive; x = not tested or not shown; [ ] = another dose, or the depositor's remark. Sampled rows, rich in hits. Any-hit rate of the full collection: about 19%. Unless noted, calls follow the shape of the dose curve; as a rule, active = well fitted curve in the direction sought with a large enough effect; inconclusive = small, poorly fitted or top-dose-only effect, or another doubt; inactive = no such curve, though single readings can be large; an effect the other way counts as inactive or inconclusive.

SMILES	Pf growth 48h	SARS PLpro yeast	AMA1-RON2 inh	Cycloheximide cs	Pf growth 96h	Shiga toxin inh
CC(=O)Nc1cc(C)nn1-c1nc2ccccc2s1	462.3%	-0.9%	-5.4%	33.1*	192.7%	52.2*
CCN(CC)c1ccc(N=Cc2c(O)n(Cc3ccco3)c(=O)[nH]c2=O)cc1	11.7µM*	0.3%	-19.1%	0.6	u	-2.4
COc1ccc(C(=O)O/N=C(\N)c2ccc(OC)c(OC)c2)cc1	u	-2.8%	6.7%	26.9*	0.7%	159.9*
CCOc1ccc(-c2cc(CCCC(=O)NCCC(C)C)no2)cc1	10.9%	0.4%	-4.9%	24.8*	u	134.1*
Cc1nc2ccc(S(=O)(=O)Nc3ccc(-c4nc5cccnc5s4)cc3)cc2s1	77.3%	-2.2%	-3.2%	36.6*	38.5%	49.1*
CCCCn1c(NCc2cccs2)nc2ccccc21	u	-0.4%	-0.7%	-1.3	-1.3%	23.7
COc1ccc(CNc2cc(C)ccn2)c(O)c1	x	-1.8%	u	25.3*	15.4%	79.5*
O=C(Nc1ccc(S(=O)(=O)N2CCCCC2)cc1)c1ccc(F)cc1	-11.2%	-6.6%	39.6%	-1.8	-7.1%	19.3
Cc1ccc(C(=O)NCCN2C3=NC[C@@H](Cc4ccccc4)N3C[C@H]2Cc2ccc(O)cc2)cc1Br	9.28µM*	1.4%	-5.7%	-2.5	u	-15.7
Cc1cc(C)n(C(C)CC(=O)Nc2ccc3c(c2)OCO3)n1 (stereo unspecified)	27.9%	-1.1%	1.8%	23.6*	102.9%	9.7
CC1CCC(C(C)C)C(OC(=O)Cn2c(-c3ccc(F)cc3)[n+](C)c3ccccc32)C1 (stereo unspecified)	0.828µM*	-15.1%	-11.1%	-1.5	u	-6.9
COc1cccc(COC(=O)c2nn(-c3ccccc3)nc2N)c1	-6.7%	1.5%	-19.1%	0.9	-3.1%	1.4
COc1cccc(/C=N/NC(=O)c2nnn(-c3nonc3N)c2CN(C)C2CCCCC2)c1	x	x	-3.8%	x	x	x
O=S(=O)(c1ccc(F)cc1)N1CCN(C(=S)NCc2ccccc2)CC1	u	-1.2%	36.2%	-0.6	u	-24.2
CN(C)c1nc(OCCNC(=O)COc2ccc(Cl)cc2Cl)nc(N(C)C)n1	x	23.8%	-9.9%	7.7	u	50.8
O=C(O)c1ccc(C(=O)c2cc([N+](=O)[O-])cc([N+](=O)[O-])c2)cc1	x	x	-11.2%	x	x	x
COc1cc(C(=O)NC2CC2)cc(OC)c1OC	x	x	1.1%	x	x	x
CCOc1ccc(CCNC(=O)Cn2nc(C)c3c(C)n(-c4ccccc4)nc3c2=O)cc1OCC	-0.1%	-1.3%	-5.9%	1.1	u	-14.1
COC(=O)c1ccc(S(=O)(=O)N2CCc3ccccc32)cc1	2.4%	-4.5%	1.5%	7.4	9.28µM*	20.9
N/C(=N\OC(=O)c1cccc2ccccc12)c1cccnc1	u	0.3%	12.5%	42.0*	-6.7%	93.6*
O=C(/C=C\c1ccccc1[N+](=O)[O-])Nc1ccccc1	100.6%	1.2%	6.2%	39.4*	1.4%	51.8*
Cc1ccc(CC2CC(=O)N(c3nc4ccccc4n3C)C2=O)cc1 (stereo unspecified)	14.8%	6.3%	40.1%	-1.9	x	-17.1
CC(C)CC(C(=O)OCC(=O)N1CCN(c2ccccc2)CC1)N1C(=O)c2ccccc2C1=O (stereo unspecified)	x	x	-2.1%[11.6 µM]	x	x	x
Brc1cccc(OCCCCN2CCCCC2)c1	-1.9%	-21.7%	7.1%	-3.0	u	-5.4
COc1ccc(-c2nc(C#N)c(N3CCCCCC3)o2)cc1	u	-15.4%	-4.7%	17.2	x	31.1
SMILES	Pf growth 48h	SARS PLpro yeast	AMA1-RON2 inh	Cycloheximide cs	Pf growth 96h	Shiga toxin inh
COc1ccccc1N1CCN(C(=O)c2cc(-c3cccc(Cl)c3)on2)CC1	38.5%	-3.0%	24.7%	-4.9	5.4%	-15.6
Cc1cc(NC(=O)Nc2cc(F)ccc2F)no1	38.8%	-2.8%	-8.9%	9.2*	152.2%	34.8
NC(=O)N/N=C/c1cccc(C(F)(F)F)c1	u	0.8%	8.6%	-2.6	41.5%	17.6
CCOC(=O)COc1cc(Br)c(C2NC(=O)NC(C)=C2C(C)=O)cc1OCC (stereo unspecified)	x	-0.5%[6.58 µM]	17.3%	-5.7	9.28µM*	-17.5
O=C(COC(=O)c1cccnc1)Nc1cccc2ccccc12	21.2%	1.2%	3.7%	-3.3	2.3%	3.7
Cc1cc2ncn(CCOc3ccccc3)c2cc1C	0.0%	-0.4%	-8.3%	50.8*	47.1%	102.0*
COc1ccc2[nH]c(=O)c(CN(Cc3nnnn3Cc3ccccc3)CC3CCCO3)cc2c1 (stereo unspecified)	u	-3.5%	18.0%	-1.5	12.0%	-3.7
CSc1ccc(S(=O)(=O)N2CCC(C(=O)Nc3ccc(C(N)=O)cc3)CC2)cc1	25.4%	-13.8%	0.0%	-3.5	4.65µM*	-3.2
COc1ccc(NC(=S)Nc2ccc(N)c([N+](=O)[O-])c2)cc1	21.5%	-15.0%	-2.4%	21.1*	x	42.3
O=C1CSC(=Nc2ccc(O)cc2)N1c1ccc(O)cc1	u	3.9%	13.3%	-3.0	10.4µM*	-10.3
Cc1sc2nc(COC(=O)CNC(=O)c3ccc(C(C)(C)C)cc3)[nH]c(=O)c2c1C	-6.6%	0.7%	36.1%	13.8	-47.7%	13.4
Cc1ccc(C(=O)NCCN2C3=NC[C@H](Cc4ccc(O)cc4)N3C[C@H]2Cc2ccc(O)cc2)cc1Br	4.15µM*	-0.5%	-25.7%	-5.6	2.94µM*	-10.3
CCOc1ccc(N(CC(=O)N2CCN(c3ccc(F)cc3)CC2)S(=O)(=O)c2c(C)noc2C)cc1	10.4µM*	2.2%	-6.2%	-0.6	u	-4.2
Nn1c(SCC(=O)Nc2ccc(Oc3ccccc3)cc2)nnc1C1CC1	8.28µM*	-1.2%	31.1%	-2.3	u	18.6
CC(=O)Oc1ccccc1-c1nc(C)nc(N(C)C(C)=O)n1	53.0%	-3.7%	0.0%	12.1*	x	37.8*
Nc1cc2c(cc1Cl)-c1ccccc1C2=NO	x	x	-0.2%	x	x	x
O=C(O)c1cccc(Nc2nc(-c3ccc([N+](=O)[O-])cc3)nc3ccccc23)c1	-34.9%	-0.2%	-0.7%	-2.7	1.1%	4.8
